Data: PubChem BioAssay (NCATS)
Results filed as inconclusive are left out. The source made the active and inactive calls. Unless noted, the call rests on the fitted dose curve; in most records, active means well fitted curve in the direction sought with a large enough effect; inconclusive means small, poorly fitted or top-dose-only effect, or another doubt; inactive means no such curve, though single readings can be large; an effect the other way counts as inactive or inconclusive.

Experiments:
[1] = biological target: Ubiquitin carboxyl-terminal hydrolase 1 (Homo sapiens) (UniProt O94782); test: Inhibitors of USP1/UAF1: Pilot qHTS (AID 504865);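 further: rhodamine fluorescence freed from ubiquitin-rhodamine substrate followed over time; top concentration of the series differs between compounds; on the % scale 0 is the no-effect control and ±100 the full control effect; nearly all actives have a fitted effect of over 35% in size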
Chain of Ubiquitin carboxyl-terminal hydrolase 1 (Homo sapiens) (O94782 whole entry, looked up): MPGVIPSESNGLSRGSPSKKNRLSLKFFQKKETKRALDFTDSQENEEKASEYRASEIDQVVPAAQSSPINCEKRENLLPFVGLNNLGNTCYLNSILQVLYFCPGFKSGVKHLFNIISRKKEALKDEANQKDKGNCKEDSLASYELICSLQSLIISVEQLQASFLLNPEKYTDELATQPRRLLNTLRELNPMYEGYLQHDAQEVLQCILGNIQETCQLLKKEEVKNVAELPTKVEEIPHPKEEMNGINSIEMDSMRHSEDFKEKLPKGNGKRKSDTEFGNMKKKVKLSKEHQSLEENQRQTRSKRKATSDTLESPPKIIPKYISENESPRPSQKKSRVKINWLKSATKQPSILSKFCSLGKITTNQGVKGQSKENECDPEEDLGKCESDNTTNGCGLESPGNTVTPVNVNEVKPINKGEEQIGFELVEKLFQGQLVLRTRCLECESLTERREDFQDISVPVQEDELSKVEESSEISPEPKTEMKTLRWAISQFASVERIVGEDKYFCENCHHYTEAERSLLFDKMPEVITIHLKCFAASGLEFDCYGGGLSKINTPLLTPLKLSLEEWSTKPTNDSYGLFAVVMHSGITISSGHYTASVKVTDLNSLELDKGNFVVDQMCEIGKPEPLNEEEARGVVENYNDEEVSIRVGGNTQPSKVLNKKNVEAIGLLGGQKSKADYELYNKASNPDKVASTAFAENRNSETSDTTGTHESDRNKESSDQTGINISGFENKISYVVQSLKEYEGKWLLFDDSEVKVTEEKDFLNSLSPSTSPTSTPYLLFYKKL
Procedure, shortened: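 USP1/UAF1 complex at 1 nM preincubated 15 min at room temperature with compound, then Ub-Rho substrate added at 150 nM final. Fluorescence (480/540 nm) read kinetically in 50 mM HEPES pH 7.8, 0.5 mM EDTA, 1 mM TCEP, 0.1 mg/ml BSA, 0.01% Tween-20.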

[2] = biological target: Luciferin 4-monooxygenase (Photinus pyralis) (UniProt P08659); test: Biochemical firefly luciferase enzyme assay for NPC (AID 624030);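 further: purified P. pyralis luciferase at 10 nM with luciferin and ATP substrate; 0% = DMSO and -100% = full luciferase inhibition by PTC124 control; nearly all actives have a fitted effect of over 70% in size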
Chain of Luciferin 4-monooxygenase (Photinus pyralis) (P08659 whole entry, looked up): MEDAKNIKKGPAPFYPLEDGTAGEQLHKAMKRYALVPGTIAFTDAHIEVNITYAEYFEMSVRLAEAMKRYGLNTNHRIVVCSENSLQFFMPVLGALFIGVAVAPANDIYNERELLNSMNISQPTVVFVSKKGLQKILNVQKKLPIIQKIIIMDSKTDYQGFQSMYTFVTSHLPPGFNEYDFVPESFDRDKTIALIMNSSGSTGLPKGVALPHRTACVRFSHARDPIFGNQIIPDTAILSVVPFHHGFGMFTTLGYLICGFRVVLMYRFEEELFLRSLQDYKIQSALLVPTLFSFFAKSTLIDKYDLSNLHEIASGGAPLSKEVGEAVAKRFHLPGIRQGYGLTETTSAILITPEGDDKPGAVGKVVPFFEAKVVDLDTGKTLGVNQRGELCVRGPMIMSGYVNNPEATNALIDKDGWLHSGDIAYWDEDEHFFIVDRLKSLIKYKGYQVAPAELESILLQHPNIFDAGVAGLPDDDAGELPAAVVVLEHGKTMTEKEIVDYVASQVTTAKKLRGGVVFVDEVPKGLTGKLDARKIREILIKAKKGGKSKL
Procedure, shortened: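 Counter-screen for direct inhibition of the luciferase enzyme by approved-drug library compounds, run at 10 nM enzyme in 50 mM Tris acetate (final). Luminescence was read within 5 min of enzyme-buffer addition and normalized to PTC124 versus DMSO (0%).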

[3] = S16 Schwann cell viability assay (CellTiter-Glo assay) (AID 624031);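 further: cellular ATP luminescence as a viability measure; plate controls were DMSO-treated cells for no effect and cell-free wells for full effect; nearly all actives have a fitted effect of over 70% in size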
Procedure, shortened: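 This viability control uses native rat S16 Schwann cells grown in DMEM plus 10% FBS. After a 24 h compound treatment at 37 °C, CellTiter-Glo luminescence reports ATP content, scaled against DMSO-treated and cell-free wells.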

[4] = S16 Schwann cell PMP22 intronic element firefly luciferase assay (AID 624032);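 further: plate controls were DMSO for no effect and PTC124 positive control mean for full effect; nearly all actives have a fitted effect of over 30% in size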
Procedure, shortened: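 Rat S16 Schwann cells stably carrying a PMP22 intronic element-driven Fluc reporter were seeded overnight, then exposed to compounds for 24 h at 37 °C. Luminescence was normalized to PTC124 (positive control) and DMSO (0% activity).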

[5] = S16 Schwann cell PMP22 intronic element beta-lactamase assay (AID 624044; calls by dose curve;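 further: 0% = DMSO and -100% = potassium clavulanate positive control; nearly all actives have a fitted effect of over 15% in size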)
Procedure, shortened: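 Rat S16 Schwann cells with beta-Lac driven by a PMP22 intronic element, compound-treated 24 h at 37 °C. LiveBLAzer FRET B/G read: 460 nm normalized to potassium clavulanate vs DMSO; 535 nm FRET as viability; concentration-effect curves classified.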

[6] = qHTS profiling for inhibitors of Plasmodium falciparum proliferation (AID 504749);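 further: 0% = DMSO vehicle and full inhibition = artemisinin control; nearly all actives have a fitted effect of over 60% in size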; conditions: P. falciparum in erythrocytes, SYBR Green DNA, 72 h, at 28.7 µM (top of the series)
Procedure, shortened: (§1)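 Parasite proliferation within erythrocytes, 72 h exposure. Endpoint: SYBR Green I fluorescence after overnight lysis at room temperature. Controls: 0.29 uM artemisinin, DMSO.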

3D7 = test: as above; conditions: P. falciparum in erythrocytes, SYBR Green DNA, 72 h; series mostly up to 28.7 µM
Procedure, shortened: as §1

7G8 = test: as above; conditions: P. falciparum in erythrocytes, SYBR Green DNA, 72 h; series mostly up to 28.7 µM
Procedure, shortened: as §1

AA1029 = test: as above; conditions: P. falciparum in erythrocytes, SYBR Green DNA, 72 h; series mostly up to 28.7 µM
Procedure, shortened: as §1

AS120 = test: as above; conditions: P. falciparum in erythrocytes, SYBR Green DNA, 72 h; series mostly up to 28.7 µM
Procedure, shortened: as §1

ATS189 = test: as above; conditions: P. falciparum in erythrocytes, SYBR Green DNA, 72 h; series mostly up to 28.7 µM
Procedure, shortened: as §1

ATS95 = test: as above; conditions: P. falciparum in erythrocytes, SYBR Green DNA, 72 h; series mostly up to 28.7 µM
Procedure, shortened: as §1

C2A = test: as above; conditions: P. falciparum in erythrocytes, SYBR Green DNA, 72 h; series mostly up to 28.7 µM
Procedure, shortened: as §1

CP185 = test: as above; conditions: P. falciparum in erythrocytes, SYBR Green DNA, 72 h; series mostly up to 28.7 µM
Procedure, shortened: as §1

CP191 = test: as above; conditions: P. falciparum in erythrocytes, SYBR Green DNA, 72 h; series mostly up to 28.7 µM
Procedure, shortened: as §1

CP192 = test: as above; conditions: P. falciparum in erythrocytes, SYBR Green DNA, 72 h; series mostly up to 28.7 µM
Procedure, shortened: as §1

CP194 = test: as above; conditions: P. falciparum in erythrocytes, SYBR Green DNA, 72 h; series mostly up to 28.7 µM
Procedure, shortened: as §1

CP201 = test: as above; conditions: P. falciparum in erythrocytes, SYBR Green DNA, 72 h; series mostly up to 28.7 µM
Procedure, shortened: as §1

CP203 = test: as above; conditions: P. falciparum in erythrocytes, SYBR Green DNA, 72 h; series mostly up to 28.7 µM
Procedure, shortened: as §1

CP211 = test: as above; conditions: P. falciparum in erythrocytes, SYBR Green DNA, 72 h; series mostly up to 28.7 µM
Procedure, shortened: as §1

CP215 = test: as above; conditions: P. falciparum in erythrocytes, SYBR Green DNA, 72 h; series mostly up to 28.7 µM
Procedure, shortened: as §1

CP217 = test: as above; conditions: P. falciparum in erythrocytes, SYBR Green DNA, 72 h; series mostly up to 28.7 µM
Procedure, shortened: as §1

CP237 = test: as above; conditions: P. falciparum in erythrocytes, SYBR Green DNA, 72 h; series mostly up to 28.7 µM
Procedure, shortened: as §1

CP238 = test: as above; conditions: P. falciparum in erythrocytes, SYBR Green DNA, 72 h; series mostly up to 28.7 µM
Procedure, shortened: as §1

CP247 = test: as above; conditions: P. falciparum in erythrocytes, SYBR Green DNA, 72 h; series mostly up to 28.7 µM
Procedure, shortened: as §1

CP250 = test: as above; conditions: P. falciparum in erythrocytes, SYBR Green DNA, 72 h; series mostly up to 28.7 µM
Procedure, shortened: as §1

CP252 = test: as above; conditions: P. falciparum in erythrocytes, SYBR Green DNA, 72 h; series mostly up to 28.7 µM
Procedure, shortened: as §1

CP256 = test: as above; conditions: P. falciparum in erythrocytes, SYBR Green DNA, 72 h; series mostly up to 28.7 µM
Procedure, shortened: as §1

CP260 = test: as above; conditions: P. falciparum in erythrocytes, SYBR Green DNA, 72 h; series mostly up to 28.7 µM
Procedure, shortened: as §1

CP262 = test: as above; conditions: P. falciparum in erythrocytes, SYBR Green DNA, 72 h; series mostly up to 28.7 µM
Procedure, shortened: as §1

CP265 = test: as above; conditions: P. falciparum in erythrocytes, SYBR Green DNA, 72 h; series mostly up to 28.7 µM
Procedure, shortened: as §1

NC(=O)CCC1NC(=O)C(Cc2ccccc2)NC(=O)C(Cc2ccc(O)cc2)NC(=O)CCSSCC(C(=O)N2CCCC2C(=O)NC(CCCN=C(N)N)C(=O)NCC(N)=O)NC(=O)C(CC(N)=O)NC1=O (configuration not stated)
inactive: Potency [1] | Potency [2] | Potency [3] | Potency [4] | Potency [5] | activity, negative = inhibition ([6]; parasite line A) 9.46% | activity, negative = inhibition ([6]; parasite line B) 7.06% | Potency (3D7) | Potency (7G8) | Potency (AA1029) | Potency (AS120) | Potency (ATS189) | Potency (ATS95) | Potency (C2A) | Potency (CP185) | Potency (CP191) | Potency (CP192) | Potency (CP194) | Potency (CP201) | Potency (CP203) | Potency (CP211) | Potency (CP215) | Potency (CP217) | Potency (CP237) | Potency (CP238) | Potency (CP247) | Potency (CP250) | Potency (CP252) | Potency (CP256) | Potency (CP260) | Potency (CP262) | Potency (CP265)
